Our source for the inhibition values is ChEMBL document CHEMBL1961873, “Compounds: GSK PKIS; Assays: Nanosyn kinase panel” (2012).

Assay [1] has as its target Tyrosine-protein kinase CSK (Homo sapiens) (UniProt P41240). The settings on record: at 1 µM.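 Note: each value is an averaged inhibition reading.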
Assay [2] deals with T1, Discoidin domain-containing receptor 2 (Homo sapiens) (UniProt Q16832).
T1 sequence (whole entry): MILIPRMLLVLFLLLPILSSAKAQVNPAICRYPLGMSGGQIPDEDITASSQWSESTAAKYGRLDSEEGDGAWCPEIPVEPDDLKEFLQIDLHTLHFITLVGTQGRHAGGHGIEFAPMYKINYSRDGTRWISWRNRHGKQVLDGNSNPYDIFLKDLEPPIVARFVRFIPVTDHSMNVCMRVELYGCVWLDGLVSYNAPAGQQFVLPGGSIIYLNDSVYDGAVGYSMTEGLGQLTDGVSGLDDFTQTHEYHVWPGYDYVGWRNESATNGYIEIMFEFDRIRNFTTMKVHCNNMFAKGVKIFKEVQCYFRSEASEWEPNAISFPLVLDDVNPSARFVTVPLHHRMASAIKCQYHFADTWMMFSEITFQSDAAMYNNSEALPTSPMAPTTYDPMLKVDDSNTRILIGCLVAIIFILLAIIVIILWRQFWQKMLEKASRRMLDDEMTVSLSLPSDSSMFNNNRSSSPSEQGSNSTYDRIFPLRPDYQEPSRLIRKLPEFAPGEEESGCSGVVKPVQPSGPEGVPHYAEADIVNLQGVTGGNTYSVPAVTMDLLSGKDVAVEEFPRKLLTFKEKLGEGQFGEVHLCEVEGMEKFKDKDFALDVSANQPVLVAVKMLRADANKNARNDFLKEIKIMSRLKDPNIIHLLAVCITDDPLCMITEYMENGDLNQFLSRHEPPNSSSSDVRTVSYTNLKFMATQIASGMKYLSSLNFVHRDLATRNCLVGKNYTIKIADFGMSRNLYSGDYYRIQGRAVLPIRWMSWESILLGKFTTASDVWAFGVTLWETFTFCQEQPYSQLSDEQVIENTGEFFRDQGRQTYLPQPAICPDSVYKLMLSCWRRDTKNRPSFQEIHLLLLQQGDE
The settings on record: at 0.1 µM.

In assay [3] the target is T1, Discoidin domain-containing receptor 2 (Homo sapiens). Particulars: at 1 µM.
Assay [4] concerns the target Epidermal growth factor receptor (Homo sapiens) (UniProt P00533). The settings on record: at 0.1 µM.
Assay [5] has the same target. The settings on record: at 1 µM.
For assay [6], the system named is Epidermal growth factor receptor (Homo sapiens), P00533 [L858R]. Particulars: at 0.1 µM.
The test system is the same in assay [7]. The settings on record: at 1 µM.
Assay [8] has as its system Epidermal growth factor receptor (Homo sapiens), P00533 [L861Q]. The settings on record: at 0.1 µM.
Assay [9] has the same test system. The settings on record: at 1 µM.
For assay [10], the system named is Epidermal growth factor receptor (Homo sapiens), P00533 [T790M]. Particulars: at 0.1 µM.
Assay [11] shares this test system. Particulars: at 1 µM.
Assay [12] relates to Epidermal growth factor receptor (Homo sapiens), P00533 [L858R,T790M]. Particulars: at 0.1 µM.
Assay [13] shares this test system. Particulars: at 1 µM.
The target of assay [14] is Ephrin type-A receptor 2 (Homo sapiens) (UniProt P29317). The settings on record: at 0.1 µM.
Assay [15] has the same target. Particulars: at 1 µM.
Assay [16] has as its target T2, Ephrin type-A receptor 3 (Homo sapiens) (UniProt P29320).
T2 sequence (whole entry): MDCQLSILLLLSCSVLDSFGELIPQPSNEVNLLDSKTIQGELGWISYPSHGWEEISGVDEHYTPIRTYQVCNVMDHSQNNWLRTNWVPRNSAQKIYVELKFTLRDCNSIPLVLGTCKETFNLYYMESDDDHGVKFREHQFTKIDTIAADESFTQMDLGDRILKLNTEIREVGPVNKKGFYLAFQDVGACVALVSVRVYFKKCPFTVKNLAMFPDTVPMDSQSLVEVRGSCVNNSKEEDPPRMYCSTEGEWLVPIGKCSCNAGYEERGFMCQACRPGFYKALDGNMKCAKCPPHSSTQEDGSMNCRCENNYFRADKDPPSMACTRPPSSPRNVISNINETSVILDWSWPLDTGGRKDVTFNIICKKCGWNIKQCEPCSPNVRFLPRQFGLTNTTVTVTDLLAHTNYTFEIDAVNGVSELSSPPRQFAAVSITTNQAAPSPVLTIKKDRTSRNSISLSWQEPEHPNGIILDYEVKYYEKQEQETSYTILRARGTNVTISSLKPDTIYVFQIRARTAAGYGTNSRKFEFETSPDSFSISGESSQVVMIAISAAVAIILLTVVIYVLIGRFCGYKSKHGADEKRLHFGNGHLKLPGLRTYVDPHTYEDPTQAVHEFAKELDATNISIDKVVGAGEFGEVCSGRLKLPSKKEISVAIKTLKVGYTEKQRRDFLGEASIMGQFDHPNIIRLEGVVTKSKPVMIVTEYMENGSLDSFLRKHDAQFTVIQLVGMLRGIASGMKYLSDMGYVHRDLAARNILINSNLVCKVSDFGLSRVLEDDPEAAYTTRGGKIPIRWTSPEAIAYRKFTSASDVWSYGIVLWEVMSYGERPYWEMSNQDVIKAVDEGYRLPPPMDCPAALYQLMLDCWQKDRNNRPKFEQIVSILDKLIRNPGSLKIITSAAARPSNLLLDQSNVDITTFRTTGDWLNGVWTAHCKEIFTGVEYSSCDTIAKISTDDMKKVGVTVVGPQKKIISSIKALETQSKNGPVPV
Particulars: at 0.1 µM.

The target in assay [17] is T2, Ephrin type-A receptor 3 (Homo sapiens). The settings on record: at 1 µM.
For assay [18], the target named is Ephrin type-A receptor 4 (Homo sapiens) (UniProt P54764). Particulars: at 0.1 µM.
Assay [19] has the same target. Particulars: at 1 µM.
Assay [20] deals with T3, Ephrin type-B receptor 2 (Homo sapiens) (UniProt P29323).
T3 sequence (whole entry): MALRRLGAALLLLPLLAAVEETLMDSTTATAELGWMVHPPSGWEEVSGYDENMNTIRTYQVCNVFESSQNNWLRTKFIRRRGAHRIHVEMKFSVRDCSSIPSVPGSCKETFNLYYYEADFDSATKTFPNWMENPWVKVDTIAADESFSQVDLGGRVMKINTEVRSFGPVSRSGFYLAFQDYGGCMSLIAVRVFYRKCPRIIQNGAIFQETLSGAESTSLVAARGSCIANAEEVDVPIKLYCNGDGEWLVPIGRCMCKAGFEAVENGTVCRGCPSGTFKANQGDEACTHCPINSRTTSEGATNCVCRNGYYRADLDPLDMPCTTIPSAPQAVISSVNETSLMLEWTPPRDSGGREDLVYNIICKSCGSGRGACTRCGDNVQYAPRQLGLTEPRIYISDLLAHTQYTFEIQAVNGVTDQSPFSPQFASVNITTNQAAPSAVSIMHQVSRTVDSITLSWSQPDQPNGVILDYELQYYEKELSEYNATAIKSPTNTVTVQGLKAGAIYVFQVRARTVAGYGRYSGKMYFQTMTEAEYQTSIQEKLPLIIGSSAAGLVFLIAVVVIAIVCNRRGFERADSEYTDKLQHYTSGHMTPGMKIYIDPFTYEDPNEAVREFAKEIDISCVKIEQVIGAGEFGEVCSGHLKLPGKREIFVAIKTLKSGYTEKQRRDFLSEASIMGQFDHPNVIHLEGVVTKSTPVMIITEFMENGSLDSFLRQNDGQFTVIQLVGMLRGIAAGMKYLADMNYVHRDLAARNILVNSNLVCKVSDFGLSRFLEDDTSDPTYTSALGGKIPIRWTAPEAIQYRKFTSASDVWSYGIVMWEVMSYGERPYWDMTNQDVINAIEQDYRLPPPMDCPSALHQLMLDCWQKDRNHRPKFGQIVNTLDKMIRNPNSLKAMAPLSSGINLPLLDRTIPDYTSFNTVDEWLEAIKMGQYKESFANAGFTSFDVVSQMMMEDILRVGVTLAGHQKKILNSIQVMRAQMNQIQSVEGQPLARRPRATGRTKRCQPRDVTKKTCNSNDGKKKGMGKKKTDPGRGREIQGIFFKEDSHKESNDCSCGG
The settings on record: at 0.1 µM.

Structures are written as SMILES.

Epidermal growth factor receptor (Homo sapiens), P00533 [L858R,T790M], sequence (P00533 whole entry T790M/L858R, looked up): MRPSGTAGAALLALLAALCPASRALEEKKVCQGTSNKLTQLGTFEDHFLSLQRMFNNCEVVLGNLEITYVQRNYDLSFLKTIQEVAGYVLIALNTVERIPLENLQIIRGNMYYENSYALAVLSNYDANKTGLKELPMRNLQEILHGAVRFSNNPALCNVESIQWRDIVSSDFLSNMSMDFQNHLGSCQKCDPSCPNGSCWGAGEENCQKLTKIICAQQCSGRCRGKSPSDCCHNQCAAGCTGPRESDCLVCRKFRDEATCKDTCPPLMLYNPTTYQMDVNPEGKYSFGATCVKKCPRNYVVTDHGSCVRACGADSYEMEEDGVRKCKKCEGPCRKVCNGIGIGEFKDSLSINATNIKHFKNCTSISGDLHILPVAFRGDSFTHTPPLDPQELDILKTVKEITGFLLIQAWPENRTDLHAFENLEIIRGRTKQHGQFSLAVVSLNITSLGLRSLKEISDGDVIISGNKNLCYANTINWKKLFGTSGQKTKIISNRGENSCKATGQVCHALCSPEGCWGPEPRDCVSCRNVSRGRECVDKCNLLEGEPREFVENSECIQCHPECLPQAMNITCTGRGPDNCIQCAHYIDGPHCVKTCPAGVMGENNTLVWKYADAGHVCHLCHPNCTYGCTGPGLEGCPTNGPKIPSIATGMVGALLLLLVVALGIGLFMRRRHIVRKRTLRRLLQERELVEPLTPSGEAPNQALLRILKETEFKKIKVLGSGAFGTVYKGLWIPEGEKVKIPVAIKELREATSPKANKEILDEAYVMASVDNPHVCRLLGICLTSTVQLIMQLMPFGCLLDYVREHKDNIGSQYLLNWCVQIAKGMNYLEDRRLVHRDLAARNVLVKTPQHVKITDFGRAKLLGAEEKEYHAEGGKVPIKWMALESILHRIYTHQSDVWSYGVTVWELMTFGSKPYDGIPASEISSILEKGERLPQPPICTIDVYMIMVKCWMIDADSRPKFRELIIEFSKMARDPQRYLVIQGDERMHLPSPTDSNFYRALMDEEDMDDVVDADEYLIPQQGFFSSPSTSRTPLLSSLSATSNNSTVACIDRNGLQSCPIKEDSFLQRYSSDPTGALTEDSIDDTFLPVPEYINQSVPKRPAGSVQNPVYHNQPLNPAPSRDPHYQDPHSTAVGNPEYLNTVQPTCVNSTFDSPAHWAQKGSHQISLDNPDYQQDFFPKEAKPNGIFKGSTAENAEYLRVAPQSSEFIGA
Ephrin type-A receptor 2 (Homo sapiens), sequence (P29317 whole entry): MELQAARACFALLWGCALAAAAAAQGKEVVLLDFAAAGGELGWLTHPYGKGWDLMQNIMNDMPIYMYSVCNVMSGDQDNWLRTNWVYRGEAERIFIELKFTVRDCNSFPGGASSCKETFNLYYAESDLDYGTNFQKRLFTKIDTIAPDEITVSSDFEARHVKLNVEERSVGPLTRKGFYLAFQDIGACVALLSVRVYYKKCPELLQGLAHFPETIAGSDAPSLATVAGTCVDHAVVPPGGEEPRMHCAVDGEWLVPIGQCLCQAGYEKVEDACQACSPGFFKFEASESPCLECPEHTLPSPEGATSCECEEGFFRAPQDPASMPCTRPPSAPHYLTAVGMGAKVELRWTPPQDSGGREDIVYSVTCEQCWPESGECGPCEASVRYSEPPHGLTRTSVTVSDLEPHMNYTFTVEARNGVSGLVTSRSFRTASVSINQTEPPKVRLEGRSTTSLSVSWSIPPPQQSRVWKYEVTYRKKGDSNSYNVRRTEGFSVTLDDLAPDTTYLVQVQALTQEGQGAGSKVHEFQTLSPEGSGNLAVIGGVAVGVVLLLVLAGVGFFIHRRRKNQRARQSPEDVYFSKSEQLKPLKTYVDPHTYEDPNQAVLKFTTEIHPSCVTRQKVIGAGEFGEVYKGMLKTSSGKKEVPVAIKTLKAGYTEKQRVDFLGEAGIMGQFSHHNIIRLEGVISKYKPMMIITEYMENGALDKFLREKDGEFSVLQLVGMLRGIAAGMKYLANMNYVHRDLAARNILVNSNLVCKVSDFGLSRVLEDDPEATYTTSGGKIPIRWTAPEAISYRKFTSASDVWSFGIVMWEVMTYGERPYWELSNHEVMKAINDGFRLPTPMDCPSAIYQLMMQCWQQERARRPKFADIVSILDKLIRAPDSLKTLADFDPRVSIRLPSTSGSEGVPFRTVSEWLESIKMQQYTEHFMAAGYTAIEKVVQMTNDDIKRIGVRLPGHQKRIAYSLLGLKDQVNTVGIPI
Epidermal growth factor receptor (Homo sapiens), P00533 [L858R], sequence (P00533 whole entry L858R): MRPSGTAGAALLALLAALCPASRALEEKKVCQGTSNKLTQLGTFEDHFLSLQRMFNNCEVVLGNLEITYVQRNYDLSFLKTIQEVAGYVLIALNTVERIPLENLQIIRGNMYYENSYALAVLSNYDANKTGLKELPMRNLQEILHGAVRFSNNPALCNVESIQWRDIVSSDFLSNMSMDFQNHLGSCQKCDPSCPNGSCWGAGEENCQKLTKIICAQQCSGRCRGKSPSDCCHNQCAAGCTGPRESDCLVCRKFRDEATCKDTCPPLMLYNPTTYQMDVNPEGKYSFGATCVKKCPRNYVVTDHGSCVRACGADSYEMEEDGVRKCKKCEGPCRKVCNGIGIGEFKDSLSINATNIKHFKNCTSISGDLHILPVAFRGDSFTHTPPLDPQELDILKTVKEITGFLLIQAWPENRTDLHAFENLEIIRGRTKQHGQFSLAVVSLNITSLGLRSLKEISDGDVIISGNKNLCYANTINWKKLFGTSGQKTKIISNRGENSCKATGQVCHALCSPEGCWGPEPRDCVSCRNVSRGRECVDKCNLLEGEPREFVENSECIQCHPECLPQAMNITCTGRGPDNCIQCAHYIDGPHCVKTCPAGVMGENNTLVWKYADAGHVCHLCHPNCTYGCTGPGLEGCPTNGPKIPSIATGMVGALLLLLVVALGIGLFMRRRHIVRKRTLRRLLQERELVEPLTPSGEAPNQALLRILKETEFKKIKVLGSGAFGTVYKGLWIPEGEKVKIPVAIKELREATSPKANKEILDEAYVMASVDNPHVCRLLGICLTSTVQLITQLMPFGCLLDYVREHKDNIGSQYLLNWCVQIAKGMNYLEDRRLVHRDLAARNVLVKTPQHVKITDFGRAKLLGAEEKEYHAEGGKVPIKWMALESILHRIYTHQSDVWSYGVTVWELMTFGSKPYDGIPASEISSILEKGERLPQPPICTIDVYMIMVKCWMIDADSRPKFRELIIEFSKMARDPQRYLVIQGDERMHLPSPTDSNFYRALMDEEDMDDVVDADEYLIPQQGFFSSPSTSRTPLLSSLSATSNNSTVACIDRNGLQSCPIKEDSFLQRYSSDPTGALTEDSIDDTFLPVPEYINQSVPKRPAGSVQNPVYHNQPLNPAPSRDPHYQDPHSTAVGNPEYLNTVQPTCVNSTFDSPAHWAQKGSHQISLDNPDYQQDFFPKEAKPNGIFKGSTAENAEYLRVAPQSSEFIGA
Tyrosine-protein kinase CSK (Homo sapiens), sequence (P41240 2-450 limits assumed): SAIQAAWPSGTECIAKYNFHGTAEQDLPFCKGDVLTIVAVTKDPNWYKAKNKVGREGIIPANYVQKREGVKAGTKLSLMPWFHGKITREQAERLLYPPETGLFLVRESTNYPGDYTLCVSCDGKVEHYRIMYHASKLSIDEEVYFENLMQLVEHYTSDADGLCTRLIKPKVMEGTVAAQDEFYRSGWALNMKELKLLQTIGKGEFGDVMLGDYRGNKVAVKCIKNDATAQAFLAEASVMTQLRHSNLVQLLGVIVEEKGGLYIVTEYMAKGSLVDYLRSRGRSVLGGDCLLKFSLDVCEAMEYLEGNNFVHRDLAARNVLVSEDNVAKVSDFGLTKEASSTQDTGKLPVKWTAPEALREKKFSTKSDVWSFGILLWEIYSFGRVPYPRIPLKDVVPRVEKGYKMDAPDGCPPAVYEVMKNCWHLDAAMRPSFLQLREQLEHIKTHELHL
Ephrin type-A receptor 4 (Homo sapiens), sequence (P54764 whole entry): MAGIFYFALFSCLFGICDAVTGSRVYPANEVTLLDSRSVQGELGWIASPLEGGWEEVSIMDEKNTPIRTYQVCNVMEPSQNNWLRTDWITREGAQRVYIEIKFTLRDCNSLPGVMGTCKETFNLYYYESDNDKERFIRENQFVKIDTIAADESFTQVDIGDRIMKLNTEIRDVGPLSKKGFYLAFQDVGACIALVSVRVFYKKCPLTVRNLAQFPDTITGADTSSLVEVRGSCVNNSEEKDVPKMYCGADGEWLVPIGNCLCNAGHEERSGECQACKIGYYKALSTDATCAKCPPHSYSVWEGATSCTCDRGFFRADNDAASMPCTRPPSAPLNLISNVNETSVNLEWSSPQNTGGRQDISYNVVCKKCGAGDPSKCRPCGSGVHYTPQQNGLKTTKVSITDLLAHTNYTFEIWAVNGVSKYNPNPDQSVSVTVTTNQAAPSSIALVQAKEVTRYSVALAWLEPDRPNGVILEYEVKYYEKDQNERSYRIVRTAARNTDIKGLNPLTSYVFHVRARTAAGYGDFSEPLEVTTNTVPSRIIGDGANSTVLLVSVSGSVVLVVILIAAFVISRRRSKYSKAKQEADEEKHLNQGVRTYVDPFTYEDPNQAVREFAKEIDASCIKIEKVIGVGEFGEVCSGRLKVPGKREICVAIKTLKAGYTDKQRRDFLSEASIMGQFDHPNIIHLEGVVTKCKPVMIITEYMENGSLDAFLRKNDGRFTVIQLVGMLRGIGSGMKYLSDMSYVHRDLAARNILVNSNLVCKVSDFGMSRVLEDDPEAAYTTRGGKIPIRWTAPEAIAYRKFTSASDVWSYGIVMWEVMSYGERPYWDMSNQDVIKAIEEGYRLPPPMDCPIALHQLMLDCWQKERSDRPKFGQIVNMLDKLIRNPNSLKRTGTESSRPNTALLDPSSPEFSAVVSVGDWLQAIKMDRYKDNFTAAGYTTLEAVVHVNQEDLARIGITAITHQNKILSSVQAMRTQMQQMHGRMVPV

In the case of `N#Cc1ccc(Oc2nccc(-c3c(-c4ccc(F)cc4)ncn3C3CCNCC3)n2)cc1`, the inhibition is 0.87% in assay [1]; 6.23% in assay [2]; 6.42% in assay [3]; -1.1% in [4]; 2.76% in [5]; -0.31% in assay [6]. The inhibition in assay [7] is 7.36%; in assay [8], 3.45%; in [9], 3.57%; in [10], 1.89%; in [11], 3.42%; in assay [12], -0.53%. Further, the inhibition in assay [13] stood at 0.7%; in [14], 0.81%; in assay [15] it was 0.1%; in assay [16] it was 2.13%; in assay [17], 3.63%; in [18], 7.21%. In addition, the inhibition in assay [19] was 9.65%; in [20], 11%.
Turning to `O=C1NC(=O)C(c2cccc(Cl)c2)=C1Nc1ccc(Cl)c(C(=O)O)c1`, the inhibition in assay [1] was 1.91%; in assay [2] it was 3.06%; in assay [3], 4.88%; in assay [4], 1.44%; in assay [5] it was 2.17%; in assay [6], 1.51%. Moreover, the inhibition in [7] turned out to be 5.24%; in assay [8], 1.41%; in [9], 2.94%; in assay [10], 1%; in assay [11], 4.13%; in [12] it was 0.67%. For the same compound, the inhibition is 2.52% in assay [13]; 0.74% in [14]; 0.86% in [15]; 5.42% in [16]; 4.05% in assay [17]; 8.74% in assay [18]. Further, the inhibition in assay [19] amounted to 7.75%; in [20], 5.83%.
Regarding `NS(=O)(=O)c1ccc(Nc2cc(-c3ccc(O)c(F)c3)n[nH]2)cc1`, the inhibition in assay [1] was -6.35%; in assay [2], -0.38%; in assay [3], 18.8%; in assay [4], 0.49%; in assay [5] it was 3.68%; in [6], -2.81%. Moreover, the inhibition in assay [7] was -2%; in assay [8], -1.84%; in [9], 0.29%; in assay [10], -1.07%; in [11], -0.95%; in assay [12], -2.9%. Besides, the inhibition in assay [13] is -4.28%; in assay [14] it was -1.33%; in assay [15], -1.33%; in assay [16], -4.5%; in assay [17], -0.8%; in [18], -6.46%. Besides, the inhibition in assay [19] is -5.56%; in [20] it was -3.09%.
In the case of `CS(=O)(=O)CCNCc1cc(-c2cc3c(Nc4ccc(OCc5cccc(F)c5)c(Cl)c4)ncnc3s2)cs1`, the inhibition was 4.58% in [1]; 4.67% in assay [2]; 6.01% in assay [3]; 61.5% in [4]; 83.7% in assay [5]; 18.1% in assay [6]. The inhibition was determined as 61.2% in assay [7]; 31.4% in assay [8]; 57.8% in assay [9]; 0.98% in assay [10]; 6.23% in assay [11]; 1.25% in [12]. Besides, the inhibition in [13] was 6.55%; in [14], 0.54%; in assay [15], -0.67%; in assay [16] it was 1.87%; in [17], 2.18%; in assay [18], 8.11%. Moreover, the values for the inhibition in [19] and in [20] were 10.4% and 12.3%, respectively.

By inhibition is commonly meant the relative decrease from the control value, in per cent.
